PPC-1+TRAIL kill: compounds killing PPC-1 cancer cells with TRAIL present, primary screen, TRAIL potentiator project, ATPLite luminescence, uHTS | PPC-1 cells + TRAIL, ATPLite viability luminescence | cell killing (% activity), % at 4 µM or 5 µM | 220,000 tested, 0.41% active | AID 1443, 2008;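 active = cell killing above 50% in the first pass at 4 µM, then a duplicate retest at 5 µM averaging 50% or more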
Platelet DG rel: inhibitors of platelet dense granule secretion, primary screen, cell-based, MLPCN, human platelets; human platelet-rich plasma, SFLLRN dense granule ATP release, luminescence; inhibition, %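 (compounds screened at 7.5 µM in platelet-rich plasma)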; 300,000 tested, 0.22% active; AID 1663, 2009;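 active = mean replicate score, as percent of positive control, at or above 50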
HSP90 refold inh: HSP90 inhibitors, primary screen, cell lysate, luminescence; Heat shock protein HSP 90 (rabbit reticulocyte lysate; luciferase refolding); Rabbit reticulocyte lysate, luciferase refolding luminescence, 3 h; inhibition, % at 5.6 µM; 290,000 tested, 0.91% active; AID 1789, 2009;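 active = inhibition above the screen-wide mean plus 3 SD, computed separately per campaign, cut at about 16% in these data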;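 also: inhibitors lower the luminescence because luciferase stays unfolded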
TROY NFkB inh: inhibitors of TROY-driven NF-kB signaling, primary screen, Q293 LMP1-TROYcd cells, NF-kB luciferase, uHTS. AID 1347056, 2019. 360,000 tested, 0.98% active. inhibition, % at 10 µM. Q293 LMP1-TROYcd NF-kB luciferase reporter, 4 h;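 active = compounds whose plate-normalised and pattern-corrected inhibition of the luciferase reporter signal at the single screening dose is 50% or more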
TWEAK Fn14 block: inhibitors of TWEAK-Fn14 signaling, primary screen, luciferase reporter cells, uHTS; TWEAK-stimulated Fn14 reporter cells, luciferase luminescence, 8 h; inhibition, % at 10 µM; 360,000 tested, 2% active; in the data active = inhibition above about 50%
TRAIL sens C8: viability loss with TRAIL in NB7+C8 cells, primary screen, TRAIL sensitizer project, cell-based, ATPlite luminescence. inhibition (viability loss, TRAIL sensitization), % at 10 µM. 360,000 tested, 1% active;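 active = compounds causing at least 50% loss of cell viability in the single-dose screen, relative to plate controls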
Large screens that a line does not name were inactive. Most compounds without a hit are left out; they make up all but 3.5% or so of the library.

Cc1cc(C)cc(NC(=O)c2ccc(S(=O)(=O)C(F)F)cc2)c1	none
C=CCN1C(=O)c2ccc(C(=O)N(C)CC(=O)Nc3cccc(F)c3)cc2C1=O	none (no result: PPC-1+TRAIL kill)
C/C(=N\NC(=O)c1ccc(O)cc1)c1cccc(NC(=O)c2ccccc2C)c1	TRAIL sens C8 63 (no result: PPC-1+TRAIL kill)
O=C1/C(=C/c2ccccc2[N+](=O)[O-])COc2ccccc21	TWEAK Fn14 block 94
Cc1cc(N2CCCCC2)n2ncc(-c3ccc(Cl)cc3)c2n1	TROY NFkB inh 70, TWEAK Fn14 block 74
O=C(NC(c1ccc(Cl)cc1)c1c(O)ccc2ccccc12)c1ccccc1 (stereo not given)	TROY NFkB inh 51.7, TWEAK Fn14 block 65.9 (no result: Platelet DG rel)
COc1ccc(N(CC(=O)Nc2ccc3c(c2)OCCO3)S(=O)(=O)c2c(C)noc2C)cc1	TWEAK Fn14 block 65
CCNC(=O)C1CCCN(C(=O)C(c2ccccc2)c2ccccc2)CC1 (stereo not given)	none (no result: PPC-1+TRAIL kill, Platelet DG rel, HSP90 refold inh)
CCN1CCN(c2cc(C)c3cc(NC(=S)N4CC(C)CC(C)C4)ccc3n2)CC1 (stereo not given)	TROY NFkB inh 54
CS(=O)(=O)c1ccc(C(=O)OCC(=O)NC(=O)C2COc3ccccc3O2)cc1[N+](=O)[O-] (stereo not given)	TWEAK Fn14 block 55 (no result: PPC-1+TRAIL kill, Platelet DG rel, HSP90 refold inh)
Cn1c(N=Nc2ccccc2)nc2ccccc21	PPC-1+TRAIL kill 85, Platelet DG rel 72, HSP90 refold inh 42, TWEAK Fn14 block 79, TRAIL sens C8 93
Cc1cccc(C(=O)NCC(=O)NC(C)CCc2ccccc2)c1 (stereo not given)	none (no result: PPC-1+TRAIL kill)
CC1=CC(=O)C(C(C)=Nc2ccccc2Cl)C(=O)O1 (stereo not given)	none
COP(C)(=O)c1c(C)nn(-c2ccccc2)c1C (stereo not given)	TWEAK Fn14 block 68.6 (no result: TROY NFkB inh)
Cn1nc(C(=O)NCCc2ccc(S(N)(=O)=O)cc2)c2ccccc2c1=O	none
CN(C)c1cccc(C(=O)NNC(=O)CN2C(=O)C3CC=CCC3C2=O)c1 (stereo not given)	TROY NFkB inh 52.7, TWEAK Fn14 block 52.8 (no result: PPC-1+TRAIL kill, Platelet DG rel, HSP90 refold inh)
Cc1ccc(S(=O)(=O)Nc2ccc(O)c(Sc3ncn[nH]3)c2)cc1	none
COc1ccc(N(CC(=O)Nc2ccc3c(c2)OCCO3)S(=O)(=O)c2cccnc2)cc1	TWEAK Fn14 block 57 (no result: Platelet DG rel)
COCCNC(=O)c1cc2c(c(-c3cccc(C#Cc4ccc(OC)c(OC)c4)c3)n1)[C@H](CCO)N(S(=O)C(C)(C)C)C2 (stereo not given in full)	none (no result: PPC-1+TRAIL kill, Platelet DG rel, HSP90 refold inh)
CN=c1scc(C)n1/N=C/c1cc(Br)c(O)c(Br)c1	none
CC1Cc2ccccc2N1C(=O)c1cc2c(=O)n3ccccc3nc2n1C (stereo not given)	TWEAK Fn14 block 53.5
N/C(=N\OC(=O)c1ccccc1)c1ccn[nH]1	TRAIL sens C8 56 (no result: PPC-1+TRAIL kill)
CCCc1nc(NCc2ccco2)c(C#N)c2c1COC(C)(C)C2	TWEAK Fn14 block 74 (no result: TROY NFkB inh)
COc1ccc(/C(N)=N/OC(=O)c2ccc3ccccc3c2)cc1OC	TRAIL sens C8 96 (no result: PPC-1+TRAIL kill, Platelet DG rel, HSP90 refold inh)
CNc1ncnc2c1ncn2[C@H]1CN(CCOC)C[C@@H](CO)O1	none (no result: PPC-1+TRAIL kill, Platelet DG rel, HSP90 refold inh)
CCOC(=O)Cc1ccc(Nc2nc(NCc3cccs3)nc3ccsc23)cc1	TROY NFkB inh 55, TWEAK Fn14 block 65 (no result: PPC-1+TRAIL kill, Platelet DG rel, HSP90 refold inh)
Cn1c(COc2ccccc2)nnc1SCC(=O)NCc1ccccc1	none
O=C(Cn1cnc2ccccc2c1=O)Nc1nnc(SCc2ccc(Cl)cc2)s1	none
COc1ccc(Nc2nnc(-c3ccccc3)c3ccccc23)cc1C(=O)N1CCCCC1	none
CC1CCCCN1c1ncnc(N)c1[N+](=O)[O-] (stereo not given)	TWEAK Fn14 block 61
O=C(CSc1nc2ccccc2[nH]1)NC1CCCC1	none
O=C(c1ccco1)N1CCN(c2nc(C(F)(F)F)nc3c2nnn3Cc2ccccc2)CC1	TROY NFkB inh 53, TWEAK Fn14 block 55
Cc1cc(C(=O)COC(=O)C2=COCCO2)c(C)n1-c1ccccc1	TROY NFkB inh 87, TWEAK Fn14 block 103, TRAIL sens C8 73 (no result: PPC-1+TRAIL kill, Platelet DG rel, HSP90 refold inh)
CCN(CC(=O)Nc1cc(S(=O)(=O)N2CCOCC2)ccc1C)Cc1ccccc1	none (no result: PPC-1+TRAIL kill, HSP90 refold inh)
CCOc1ccc(Br)cc1CNCCN1CCOCC1	none
CNc1nc2cc([N+](=O)[O-])c([N+](=O)[O-])cc2nc1NC	TWEAK Fn14 block 50.7
Nc1nc(N)c2c(ccc3nccc32)[nH]1	TRAIL sens C8 80
Cc1cc(C)c2c(N)c(C(=O)c3ccccc3Cl)sc2n1	none
Cc1ccc(NC(=O)CCN2CCCCC2)cc1	TROY NFkB inh 69, TWEAK Fn14 block 100 (no result: PPC-1+TRAIL kill)
COC(=O)c1cc(NC(=O)CN(c2cccc(OC)c2)S(=O)(=O)c2ccccc2)ccc1Cl	TWEAK Fn14 block 51
COc1ccc(-c2csc(NC(C)=O)n2)cc1OC	none
CSc1nc(-c2ccccc2)nc(C(C)C)n1	none (no result: PPC-1+TRAIL kill, Platelet DG rel, HSP90 refold inh)
O=C1CN(C(=O)c2ccc(F)cc2)c2ccccc2N1	none (no result: PPC-1+TRAIL kill)
Fc1c(F)c(C(F)(F)F)c(F)c(F)c1N/N=C\c1cccs1	TWEAK Fn14 block 60
COC(C[C@@H]1O[C@@H]1[C@@H](O)COCc1ccccc1)OC	none (no result: HSP90 refold inh)
CCC(=O)N1CCCC1(C)C(=O)Nc1ccc2scnc2c1 (stereo not given)	none (no result: PPC-1+TRAIL kill, Platelet DG rel, HSP90 refold inh)
COc1ccc(C(=O)O/N=C(\N)c2ccc(Br)cc2)cc1	TRAIL sens C8 70 (no result: PPC-1+TRAIL kill)
CN(C)S(=O)(=O)c1cccc(NC(=O)CSc2ncnc3ccccc23)c1	TWEAK Fn14 block 64.0
CCOc1ccccc1CNC(=O)C1CCN(c2nnc(C)c3c(C)n(-c4ccc(C)cc4)nc23)CC1	TRAIL sens C8 70.6 (no result: PPC-1+TRAIL kill)
CNc1nc(N)c(C(=O)Nc2cc(C)on2)s1	none
CCOc1ccc(S(=O)(=O)N(CC(=O)NC2CCCC2)c2ccc(F)cc2)cc1	none (no result: PPC-1+TRAIL kill)
Cn1ncc([N+](=O)[O-])c1C(=O)Nc1ccc2c(c1)OCCO2	TROY NFkB inh 59, TWEAK Fn14 block 82 (no result: Platelet DG rel)
c1csc(C2=Nn3c(nnc3-c3ccncc3)SC2)c1	TWEAK Fn14 block 69
COc1ccc(S(=O)(=O)Nc2ccccc2-c2nnn(CC(=O)Nc3ccccc3OC)n2)cc1	none
